Screens deposited in PubChem by NMMLSC.
Most compounds without a hit are left out; they make up all but 1.2% or so of the library.
RGS16-Gao: regulators of human RGS16-Galphao interaction; O15492+P09471; bead-based flow cytometry RGS16-Galphao binding, fluorescence; actives lie on both sides; binding response (% of control), % at 10 µM; 0.38% of 220,000 active; AID 1441; call rule not given here;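 note: Galphao activated by GDP with aluminum fluoride before binding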
Target sequence (O15492 whole entry, looked up): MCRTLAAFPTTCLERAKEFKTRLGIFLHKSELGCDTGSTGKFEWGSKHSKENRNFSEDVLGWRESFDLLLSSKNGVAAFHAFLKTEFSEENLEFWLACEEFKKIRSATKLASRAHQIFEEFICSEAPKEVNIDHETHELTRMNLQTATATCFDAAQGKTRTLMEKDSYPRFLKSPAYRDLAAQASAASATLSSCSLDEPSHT
Target sequence (P09471 whole entry, looked up): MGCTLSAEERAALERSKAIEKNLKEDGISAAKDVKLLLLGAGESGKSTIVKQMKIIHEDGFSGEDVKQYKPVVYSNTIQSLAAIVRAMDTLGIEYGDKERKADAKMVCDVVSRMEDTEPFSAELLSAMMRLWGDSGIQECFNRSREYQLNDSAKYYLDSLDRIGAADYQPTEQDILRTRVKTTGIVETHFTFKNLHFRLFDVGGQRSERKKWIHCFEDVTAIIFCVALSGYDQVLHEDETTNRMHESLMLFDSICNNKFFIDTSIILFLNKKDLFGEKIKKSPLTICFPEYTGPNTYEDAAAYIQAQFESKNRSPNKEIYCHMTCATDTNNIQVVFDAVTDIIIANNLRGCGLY
RGS4-Gao reg: modulates binding of RGS4 to human Galphao; binding response (% of control), % at 10 µM; 0.33% of 220,000 active; Multiplexed bead flow cytometry; actives lie on both sides; in the data active = binding response below about 49% or above about 150%; inactive = in between;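 note: fluorescent Galphao activated with aluminum fluoride binding bead-coupled RGS4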
Target sequence (P09471 whole entry, looked up): as above
GSH bead fluor: GSH bead compound fluorescence profile. GSH beads flow cytometry, compound fluorescence 488/530 nm; active compounds read high. fluorescence (KMESF) at 10 µM. 0.25% of 190,000 active. AID 1776; in the data active = fluorescence above about 89;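 note: glutathione beads carrying GST-tagged Bcl family fusion proteins plus one bare bead set; values are compound well signal with DMSO vehicle wells as background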
RGS8-Gao reg: human RGS8-Galphao interaction regulation. AID 1423. 0.34% of 220,000 active. multiplexed bead flow cytometry, RGS8-Galphao binding; actives lie on both sides. response (percent of control binding), % at 10 µM; in the data active = response below about 60% or above about 140%; inactive = in between;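 note: Galphao activated as the GDP aluminium fluoride complex binding bead-coupled RGS8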
RGS7-Gao: modulates binding of RGS7 to human Galphao | P09471 | Multiplexed bead flow cytometry; actives lie on both sides | binding response (% of control), % at 10 µM | 0.35% of 220,000 active; in the data active = binding response below about 49% or above about 150%; inconclusive = no clear call, values can overlap the other calls; inactive = in between;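 note: fluorescent Galphao held in activated GDP-AlF4 state binding bead-coupled RGS7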
Avidin bead fluor: avidin bead compound fluorescence profile. Avidin beads, compound fluorescence 488/530 nm, flow cytometry; active compounds read high. fluorescence (KMESF) at 10 µM. 0.38% of 220,000 active. AID 1775; in the data active = fluorescence above about 47
Active calls of the source: *; ? = inconclusive; nt = no result shown; ! = not active in a repeat.

SMILES	RGS16-Gao	RGS4-Gao reg	GSH bead fluor	RGS8-Gao reg	RGS7-Gao	Avidin bead fluor
CC(C)CCNC(=O)C(=O)Nc1ccccc1	100.2	97.7	14	100.8	100.2	10
CC(CCc1ccco1)NC(=O)Nc1cccc(F)c1 (stereo unspecified)	108.4	105.8	52	103.4	107.3	10
O=C(/C=C/c1cc([N+](=O)[O-])ccc1OC(F)F)NCc1ccc(F)cc1	104.6	100.5	265*	100.8	96.6	7
C/C(=N\NC(=O)CN(c1ccc(Oc2ccccc2)cc1)S(C)(=O)=O)C(C)(C)C	99.3	102.1	11	99.9	95.5	9
COc1cc(C(=O)COC(=O)CNC(=O)C2CCCCC2)cc(OC)c1OC	101.3	103.0	15	102.3	107.0	53*
CCc1ccc(S(=O)(=O)/N=C2\C=CC(=O)c3ccccc32)cc1	78.0	93.3	10	86.9	89.0	11
COc1ccc(-n2c(C)cc(C(=O)CSc3nn4c(=O)c(C(C)(C)C)nnc4s3)c2C)cc1	109.8	103.0	23	103.4	112.8	57*
CCOC(=O)c1[nH]c(C)c(C(=O)Nc2ccc(F)cc2)c1C	104.7	98.0	25	101.2	95.6	7
CCOC(=O)N1CCC(NC(=O)c2cnc3n(c2=O)CCS3)CC1	-12.8*	-14.5*	18	2.7*	-21.1*	-2
NC(=O)CSc1nnc(-c2ccncc2)n1-c1ccc(Cl)cc1	48.6	90.2	23	86.4	93.7	5
COCCCn1c(SCC(=O)NCc2ccccc2)nc2ccccc2c1=O	111.8	105.8	14	105.3	108.4	6
O=[N+]([O-])c1cc(/C=N/O)ccc1Oc1ccccc1Cl	102.5	101.5	19	102.6	103.8	6
COC(=O)c1c(NC(=O)C2CC2)sc(C(=O)Nc2ccccc2)c1C	106.5	104.0	12	103.7	?	8
O=C1COc2ccc(C(=O)COC(=O)c3ccc4ccccc4n3)cc2N1	105.8	100.8	12	102.9	102.1	6
CCOC(=O)C1=C(Cc2ccc(OC)cc2)C(=O)c2ccccc2C1=O	57.5	73.1	63	73.8	74.0	1
O=C(NCCSc1ccccc1)c1cncc(Br)c1	106.1	105.7	18	101.5	122.8	91*
CCOC(=O)Cn1nc(-c2ccc(Cl)cc2)cc1N	102.9	102.5	6	100.7	100.2	10
C/C(=N\NC(=O)CN1CCN(S(=O)(=O)c2ccc(C)cc2)CC1)c1ccncc1	86.7	87.0	nt	92.3	?	7
CC(C)OP(=O)(c1ccc(N(C)C)cc1)C(O)c1ccccc1F (stereo unspecified)	88.6	86.0	103*	99.5	90.6	4
CC(=O)Nc1ccc(N2CCN(C(=O)c3cccs3)CC2)cc1	78.3	104.0	22	95.2	132.4	99*
Cc1cc2n(n1)C(c1ccccc1)CC(c1ccc(Br)cc1)=N2 (stereo unspecified)	136.6	108.6	15	114.5	106.8	12
CCn1c(Cc2ccccc2)nnc1SCC(=O)Nc1ccc2c(c1)OCO2	100.9	100.7	45	100.3	102.1	9
Cc1nn(Cc2cccc(C(=O)NCC(C)C)c2)c(C)c1Br	96.3	115.5	148*	102.0	112.0	6
Cc1ccc(F)cc1NC(=O)N1c2ccccc2NC(=O)CC1C (stereo unspecified)	101.1	96.1	nt	101.5	?	11
CCOC(=O)CCCNC(=O)COC(=O)c1cccc(C)c1O	105.7	96.5	261*	97.1	91.6	7
SMILES	RGS16-Gao	RGS4-Gao reg	GSH bead fluor	RGS8-Gao reg	RGS7-Gao	Avidin bead fluor
Cc1c2cc(O)c(=O)cc-2oc2cc(O)c(O)cc12	89.8	25.0*!	nt	31.4*!	-4.9*!	6
C1CCN(Cc2nnnn2CC2CCCO2)CC1 (stereo unspecified)	101.5	99.2	14	100.6	99.7	11
O=C(COc1ccc(Cl)cc1Cl)N/N=C1\CCCc2ccccc21	5.2	33.9*	27	23.1*	26.6*	2
Cc1ccc(-n2c(C)c([N+](=O)[O-])c3ccc(O)c(CN(C)C)c32)cc1	104.6	104.3	12	103.0	105.3	8
COC(=O)C(Cc1cnc(Cl)s1)(C(=O)OC)c1ccc([N+](=O)[O-])cc1[N+](=O)[O-]	116.7	99.2	272*	104.0	101.7	7
CCOc1ccc(S(=O)(=O)NN=C2CCN(C(C)=O)CC2)cc1	99.1	100.2	12	99.9	94.3	7
CC1(C)Cc2c(sc3nc(-c4ccccc4)oc(=O)c23)CO1	94.2	93.0	9	94.5	93.1	5
O=C(CSc1n[nH]c(=O)[nH]c1=O)N/N=C/c1ccccc1	130.6	92.7	215*	109.4	93.5	10
CCC(CC)NC(=O)COC(=O)c1cccc(C)c1O	52.7	95.0	262*	84.4	93.8	4
C=CCCC(=O)Nc1nc(C)c(-c2csc(Nc3cc(OC)ccc3OC)n2)s1	101.6	105.0	22	103.5	102.9	27
CSC1=NS(=O)(=O)c2c(C)nn(C)c2S1	76.8	85.4	nt	78.6	?	5
O=C(CSc1nnc(-c2ccncc2)n1-c1ccc(Cl)cc1)N1CCOCC1	104.4	107.3	18	98.1	131.8	77*
O=C(Cn1nnc2ccccc21)N1CCCCC1	127.7	104.6	13	107.7	106.4	12
O=S(=O)(NC1CCCCCCC1)c1cccs1	101.3	99.1	275*	98.7	99.7	8
COc1ccc(C2NC(=O)C(C)S2)cc1 (stereo unspecified)	99.3	96.0	10	95.8	135.7	51*
COC(=O)c1ccc(/C=N/OCC(=O)NCc2ccc(F)cc2)cc1	109.9	111.9	16	100.4	?	54*
O=C(CSc1nnc(COc2cccc3cccnc23)o1)N1CCN(C(=O)c2ccco2)CC1	108.4	116.8	136*	107.6	111.6	6
COc1ccc(Cl)cc1N(CC(=O)N/N=C/c1ccc(OC(C)C)cc1)S(=O)(=O)c1ccc(C)c([N+](=O)[O-])c1	103.4	100.0	5	104.3	93.5	12
O=C(NCCCN1CCN(Cc2ccccc2)CC1)C1CCN(S(=O)(=O)N2CCC3(CC2)OCCO3)CC1	91.8	92.8	18	93.8	?	12
Cc1cnc(C(=O)OCc2ccc(COC(=O)c3cnc(C)cn3)cc2)cn1	92.6	103.9	7	100.2	?	69*
Cc1nn(Cc2cccc(C(N)=O)c2)c(C)c1Br	106.4	98.5	nt	101.0	?	6
NNc1nc2ccc(Cl)cc2s1	99.0	102.3	17	101.8	100.4	15
Cc1ccc(NC(=O)CSCC#N)cc1	93.3	89.9	5	93.4	91.3	8
c1ccc2sc(Cc3nnc4n3CCCCC4)nc2c1	106.5	105.9	25	102.2	122.3	88*
